NR1D1 modulator = Rev-erb alpha (human) modulation; AID 1259318; hit rate 0.79% among 370,000; P20393; activity, % at 10 µM; Rev-erbα–FITC-DNA binding, fluorescence polarization, 90 min;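 active = activity above about 14%, limit read from the data; passing the limit was not always enough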;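 note: 0% = DMSO wells with 35 nM protein and 100% = DMSO wells with 750 nM protein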
p47phox inh = p47phox (human) inhibition; P14598; p47phox/p22phox peptide binding, fluorescence polarization, 2 h; inhibition, % at 24.7 µM; hit rate 0.53% among 220,000; AID 1274;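 active = inhibition above about 30%, limit read from the data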;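 note: 0% = p47phox with labelled peptide and 100% = labelled peptide alone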
Target sequence (P14598 whole entry, looked up): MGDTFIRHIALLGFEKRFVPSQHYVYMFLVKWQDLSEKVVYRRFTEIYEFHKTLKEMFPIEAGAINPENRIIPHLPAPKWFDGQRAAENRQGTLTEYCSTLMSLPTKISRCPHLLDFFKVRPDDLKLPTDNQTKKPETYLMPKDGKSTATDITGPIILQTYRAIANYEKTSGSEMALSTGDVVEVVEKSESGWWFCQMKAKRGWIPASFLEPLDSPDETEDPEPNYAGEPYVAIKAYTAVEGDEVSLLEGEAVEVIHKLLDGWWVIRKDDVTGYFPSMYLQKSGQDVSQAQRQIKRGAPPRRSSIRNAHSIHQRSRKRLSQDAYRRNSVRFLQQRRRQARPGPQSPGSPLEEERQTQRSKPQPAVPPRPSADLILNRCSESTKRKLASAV
EBNA-1 inh = blocks EBNA-1 binding to DNA | EBNA-1 DNA binding, fluorescence polarization | inhibition, % at 14.8 µM | hit rate 0.34% among 300,000 | AID 1950; in the data active = inhibition above about 28%
aDG glyco act = alpha-DG glycosylation activation | activation, % at 10 µM | AID 624168 | hit rate 0.22% among 360,000 | Pro5-aDG cells, alpha-DG glycosylation AlphaScreen (IIH6); 0% Pro5, 100% B10-LARGE cell signal;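 active = activation of at least 8% versus controls, or a plate z-score of at least 8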;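 note: Pro5 are CHO cells carrying HIG-tagged alpha-DG that lacks glycosylation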
PG9 Ab binder = PG9 antibody binding by small molecule | TR-FRET gp120-PG9 antibody binding | inhibition, % at 6.7 µM | hit rate 0.43% among 360,000 | AID 624416; in the data active = inhibition above about 8.5%
ZTA counter = counter-screen for EBNA-1 inhibitors: inhibitors of Epstein-Barr virus ZTA. P03206. ZTA-DNA binding, fluorescence polarization. inhibition, % at 11 µM. hit rate 0.15% among 320,000; in the data active = inhibition above about 33%
Target sequence (P03206 whole entry, looked up): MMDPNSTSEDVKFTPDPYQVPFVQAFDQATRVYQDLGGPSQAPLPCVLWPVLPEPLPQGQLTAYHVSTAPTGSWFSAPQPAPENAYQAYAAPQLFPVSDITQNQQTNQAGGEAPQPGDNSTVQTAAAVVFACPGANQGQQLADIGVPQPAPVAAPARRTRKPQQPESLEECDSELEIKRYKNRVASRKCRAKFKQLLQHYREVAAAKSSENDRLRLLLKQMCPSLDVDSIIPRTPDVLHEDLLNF
NR1D1 mod conf = Rev-erb alpha (human) modulation, hit confirmation | Rev-erb alpha FITC-DNA binding, fluorescence polarization, 90 min | AID 1259319 | hit rate 61% among 3,000 | activation, % at 25 µM | shares compounds with NR1D1 modulator;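 active = activation at or above a set limit, or at least 3 SD above the negative control mean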;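 note: 0% = 35 nM protein with DMSO and 100% = 750 nM protein high control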
RORg counter = affects RORgamma DNA binding in a Rev-erb alpha counter-screen; shares compounds with NR1D1 modulator; purified RORgamma protein-FITC-DNA binding, fluorescence polarization; IC50, µM; hit rate 8% among 910; AID 1259320;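 active = Compounds whose fitted half-maximal concentration for disrupting protein-DNA binding is below 10 micromolar; the record names Rev-erb in its text, so the target is in doubt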
Starred values were filed as active, the others as inactive; nt = no result given. Compounds with a hit are over-represented: about 1.9% of the library has one in this group of screens.

SMILES | NR1D1 modulator | p47phox inh | EBNA-1 inh | aDG glyco act | PG9 Ab binder | ZTA counter | NR1D1 mod conf | others
CN(C)S(=O)(=O)c1ccc(C(=O)OCC(=O)c2csc(N3CCCCC3)n2)cc1 | 23.7* | nt | nt | -0.3 | -1.1 | 10.3 | 10.6
COC(=O)[C@]12C[C@H](CC(=O)NCC3CCCCC3)C(=O)N(Cc3ccco3)C1=C[C@H](COCc1ccccc1)O[C@@H]2C | 4.1 | nt | nt | nt | nt | nt | nt
CN(CC#Cc1ccccc1)C(N)=NC(=O)/C=C/c1cccc(C(F)(F)F)c1 | -2.4 | nt | nt | nt | nt | nt | nt
CS(=O)(=O)N[C@@H]1C[C@@H]2O[C@H](CO)CC[C@@H]2O[C@@H]1CCc1ccc(-c2ccccc2F)cc1 | 5.2 | nt | nt | nt | nt | nt | nt
CCC(C)Sc1ccc([C@@H]2[C@H]3C(=O)N(CC)C(=O)[C@H]3[C@]3(C(=O)OC)CCCCN23)cc1 (stereo not given in full) | 15.7* | nt | -3.4 | 0.5 | -0.1 | -0.3 | 8.0
O=C(CCSc1nnc2scc(-c3ccccc3)n12)Nc1nc(-c2ccccc2)ns1 | 24.0* | 2.0 | -15.5 | 0.1 | 0.2 | -7.2 | 46.2* | RORg counter=>40
Cc1c[nH]c2cccc(-c3cccc4ccccc34)c12 | 3.5 | nt | nt | nt | nt | nt | nt
COc1ccc(-c2c(C#Cc3ccsc3)c3cc(-c4ccc5c(c4)OCCO5)ccc3n2C)cc1 | 54.2* | nt | nt | -0.2 | 1.8 | nt | 77.3* | RORg counter=3.42*
O=C(Nc1ccc2nc(-c3cccs3)[nH]c2c1)c1cccs1 | -0.6 | -11.1 | -6.4 | 0.0 | 2.1 | -11.7 | nt
CCCC(=O)OC12CCCN(C1)/C(=C/c1cccc(OC)c1)C2 (stereo not given) | 4.6 | nt | nt | nt | nt | nt | nt
COc1cc(OC)cc(C(=O)Nc2nc3ccc(S(C)(=O)=O)cc3s2)c1 | 33.1* | 4.1 | -4.2 | -0.8 | 2.2 | -1.4 | 21.3*
O=C(Cn1cc2c(n1)CCCCC2)NCc1ccccc1 | 5.5 | -9.1 | 13.6 | -0.1 | -4.1 | 0.8 | nt
C#CCn1c(=NC(=O)c2ccc(S(=O)(=O)N3CCc4ccccc4C3)cc2)sc2cc(S(N)(=O)=O)ccc21 | nt | 0.5 | 15.0 | -0.3 | nt | 22.4 | nt
COCC(=O)N1[C@H](CO)[C@@H](c2ccc(-c3cccnc3)cc2)[C@H]1CN(C)S(=O)(=O)c1ccccc1[N+](=O)[O-] | 0.2 | nt | nt | nt | nt | nt | nt
Cc1oc2c(C)c3oc(=O)c4c(c3cc2c1C)CCCC4 | 29.9* | -0.4 | -12.2 | 0.0 | 1.0 | -9.4 | 0.5
Cc1ccc(C=C2C=C(c3ccccc3)OC2=O)cc1 | -5.8 | nt | nt | -0.2 | 0.2 | nt | nt
COc1ccc(Cn2cc(CN3[C@H](Cc4ccccc4)COc4cc(Br)ccc4S3(=O)=O)nn2)cc1 | -0.5 | nt | nt | nt | nt | nt | nt
Cc1ccc(S(=O)(=O)N2CCN(C(=O)CNC(=O)c3sc4ccccc4c3Cl)CC2)cc1 | 22.6* | nt | -5.0 | 0.2 | -0.3 | -3.5 | 5.1
CCOC(=O)c1cc(-c2ccccc2)sc1NC(=O)CN1C(=O)NC(CC)(c2ccccc2)C1=O (stereo not given) | 46.6* | -26.4 | -4.1 | -0.5 | 6.7 | 10.3 | 30.6*
CCCC[C@H]1C2CC(OC(=O)Nc3ccc4c(c3)OCO4)C(C2)[C@H]2CCCCN21 (stereo not given in full) | -1.4 | nt | nt | nt | nt | nt | nt
O=C(Nc1cccnc1Cl)c1cc(-c2ccc(Br)cc2)on1 | 23.4* | nt | 7.7 | -0.1 | 2.8 | -3.0 | -4.2
CC(C)[C@H](NC(=O)[C@@H]1CCCN1)C(=O)N1CCC2CCN(S(=O)(=O)c3ccccc3)CC21 (stereo not given in full) | -4.9 | nt | nt | nt | nt | nt | nt
CC(=O)c1sc(NC(=O)COc2ccc(Cl)cc2Cl)nc1C | 31.0* | -35.6 | -16.4 | -0.1 | 0.4 | -8.4 | 1.2
C=C(C)CSc1nc(N)c(C#N)c(-c2ccc(C)cc2)c1C#N | 23.7* | -1.4 | 5.8 | 0.0 | -2.5 | 8.8 | 18.2*
O=[N+]([O-])c1ccc(Nc2ccccc2O)c2nonc12 | 31.8* | nt | nt | 0.0 | -17.4 | nt | 19.6*
SMILES | NR1D1 modulator | p47phox inh | EBNA-1 inh | aDG glyco act | PG9 Ab binder | ZTA counter | NR1D1 mod conf | others
CCCCCCNC(=O)C1CSCCS(=O)(=O)N1Cc1ccc(F)cc1 (stereo not given) | 3.2 | nt | nt | nt | nt | nt | nt
CC(=O)Nc1ccc(Nc2cc(C)nc3c(-c4ccc(Cl)cc4)c(C)nn23)cc1 | 19.5* | 14.7 | -7.1 | 0.8 | 0.5 | 26.7 | 6.8
COc1cccc(-c2nnc3sc(-c4ccc(Br)o4)nn23)c1 | -6.0 | nt | nt | nt | nt | nt | nt
O=C(CSc1nnc(COc2ccc(Cl)cc2)n1Cc1ccco1)Nc1ccc2c(c1)OCO2 | 4.6 | nt | nt | nt | nt | nt | nt
O=C(NC(=S)Nc1ccc(NC(=O)c2cccs2)cc1)c1ccco1 | -6.2 | -19.7 | 8.0 | -0.2 | -2.1 | 0.0 | nt
O=C(/C=C\Nc1ccc(Cl)cn1)c1ccc(Br)cc1 | 67.3* | -4.6 | 5.0 | 0.0 | -1.1 | -2.0 | 10.2
Cc1ccc(-c2noc(-c3cc4ccccc4oc3=O)n2)cc1 | 33.3* | -10.5 | 2.3 | -0.1 | 0.1 | -14.9 | 18.2*
Cc1ccc(-c2nnn3c2nc(NC(C)C)c2ccccc23)cc1 | 48.0* | nt | -8.3 | 0.2 | 0.8 | -1.5 | 23.9*
COC(=O)[C@@]12CCCCN1[C@H](c1ccc(-c3cc(C(C)=O)cs3)c(OC)c1)[C@H]1C(=O)N(C)C(=O)[C@H]12 | 40.7* | nt | 4.8 | 0.5 | -3.4 | -14.7 | 34.4*
Cn1cc(/C=C2\SC(=O)NC2=S)c2ccccc21 | 27.3* | -8.3 | -3.9 | -0.3 | -9.3 | 4.5 | 17.0
Cc1ccc(-n2c(SCC(=O)Nc3ccc4c(c3)OCCO4)nnc2-c2cnccn2)cc1 | -2.8 | nt | nt | nt | nt | nt | nt
COC(=O)[C@H](CC(C)C)N(CCCc1cn(Cc2ccc(C)cc2)nn1)S(=O)(=O)c1ccc(F)cc1Br | -1.0 | nt | nt | nt | nt | nt | nt
CC1(C(=O)NS(=O)(=O)c2cccc(Cl)c2)CCN1C(=O)CC1CC1 (stereo not given) | -3.4 | nt | nt | -0.1 | 0.3 | nt | nt
COC(=O)C[C@H]1CC[C@H]2[C@H](COc3ccc(NS(=O)(=O)c4ccccc4C)cc3C(=O)N2C)O1 | -1.7 | nt | nt | nt | nt | nt | nt
Cc1cc(=O)oc2cc(NC(=O)c3c(Cl)cnn3C)ccc12 | 20.9* | nt | 10.7 | 0.0 | 0.9 | -0.8 | 5.3
O=C1NC(=O)C(=O)N1 | 5.4 | nt | -0.2 | -0.1 | -2.3 | -13.6 | nt
Fc1ccc(-c2nc3c(Cl)cc(C(F)(F)F)cn3c2Cl)cc1 | 34.9* | -13.3 | 6.9 | -0.3 | 1.4 | -12.2 | 19.4*
CCN(Cc1nc2cc(Cl)ccc2c(=O)[nH]1)C(=O)c1cc2c(s1)CCCCC2 | 54.0* | nt | nt | 0.0 | -0.5 | nt | 33.9* | RORg counter=>40
CCN1/C(=C\C=C2\C(=O)N(c3ccccc3)C(=S)N2C)Sc2ccccc21 | -12.4 | 22.7 | nt | -0.3 | -2.1 | nt | nt
COC(=O)c1sc(-c2ccc(Cl)cc2)cc1NC(=O)COCC(=O)O | -5.3 | -4.5 | -4.0 | -0.2 | 0.0 | 12.6 | nt
CCCC/C=C1/[C@H](CC)N(C)C2=N[C@@H](c3ccccc3)CC(=O)N21 | 4.0 | nt | nt | nt | nt | nt | nt
Cc1ccc(-c2c(C#N)c(N)nc3c2CCCCC3)cc1 | 31.2* | -13.7 | 4.0 | -0.1 | 0.2 | -11.5 | 19.8*
Cc1cc(N2CCOCC2)n2ncc(-c3ccc(Cl)cc3)c2n1 | 8.4 | -6.0 | 22.4 | 0.4 | 1.3 | 2.1 | nt
Cc1cc(NC(=O)CSc2nc3c(C)c(C)ccc3cc2C)no1 | 24.6* | nt | -4.2 | 0.2 | -1.8 | -9.1 | 15.1
